Data on six compounds can be found in PubChem BioAssay (NCI).

Common to all, as to experiment: NCI-60 one-dose screen, 48 h (100 = growth as untreated, 0 = no growth, -100 = all killed)
The test system of test [1] is NCI-H23 lung.
Test [2] has as its system NCI-H226 lung.
Test [3] has as its system NCI-H322M lung. Particulars: 10 µM unless noted.
For test [4], the system named is HOP-62 NSCLC.
Test [5] has as its system NCI-H460 lung.
The subject of test [6] is HOP-92 NSCLC.
The subject of test [7] is NCI-H522 lung.
Test [8] has as its system A549/ATCC NSCLC.
Test [9] relates to 786-0 renal.
In test [10] the test system is COLO 205 colon.
Test [11] deals with DU-145 prostate.
For test [12], the system named is K-562 leukemia.
The test system of test [13] is MALME-3M melanoma.
In test [14] the test system is MDA-MB-231 breast.
The subject of test [15] is RXF 393 renal.
The test system of test [16] is SF-268 CNS.
Test [17] deals with SF-295 CNS.
In test [18] the test system is SF-539 CNS.
The test system of test [19] is UACC-257 melanoma.
In test [20] the test system is M14 melanoma.

Several values for one entry are separate records, joined by “and”; a condition that tells them apart may be missing. Identical values can stand only once. About 83,000 compounds went through this panel and 20% of them were active in at least one assay; those are over-represented in the sample as a whole.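 Results are percent growth after 48 hours of single-concentration exposure. 100 means growth as in untreated cells, lower positive values show inhibition; negative values down to -100 show cell death.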 Activity calls are given as the source filed them. How the source made its calls: active means growth percent below 10; inactive means the rest.

For the compound `CC[C@H](C)[C@H](NC(=O)[C@@H](N)CCC(N)=O)C(=O)N[C@@H](Cc1ccc(O)cc1)C(=O)N[C@@H](CCCCN)C(=O)N[C@@H](CCCCN)C(=O)N[C@@H](Cc1ccc(O)cc1)C(=O)N[C@@H](CCCNC(=N)N)C(=O)N[C@H](C(=O)N[C@@H](Cc1c[nH]c2ccccc12)C(=O)N[C@@H](Cc1ccc(O)cc1)C(=O)N[C@@H](CCCNC(=N)N)C(=O)N[C@@H](CCCCN)C(=O)N[C@@H](C)C(=O)N[C@@H](Cc1c[nH]c2ccccc12)C(=O)N[C@@H](CCCCN)C(=O)N[C@H](C(=O)N[C@@H](CC(C)C)C(=O)NCC(=O)N[C@@H](CCCCN)C(=O)N[C@H](C(N)=O)C(C)C)C(C)C)[C@@H](C)O`, the growth in test [1] (10 µM unless noted) was -15.1% (active); in test [2] (10 µM unless noted) it was 53.4% (inactive); in test [3] it was 23% (inactive); in test [4] (10 µM unless noted), 13.3% (inactive); in test [5] (10 µM unless noted), -4.21% (active); in [6] (10 µM unless noted), -21.2% (active). The growth in test [7] (10 µM unless noted) is 59.4% (inactive); in [8] (10 µM unless noted) it was 38.7% (inactive); in test [9] (10 µM unless noted), -57.9% (active); in test [10] (10 µM unless noted) it was 0.119% (active); in test [11] (10 µM unless noted) it was 6.03% (active); in test [12] (10 µM unless noted), 5.04% (active). Moreover, the growth in test [13] (10 µM unless noted) was -30.6% (active); in test [14] (10 µM unless noted), -29.7% (active); in test [15] (10 µM unless noted), 11.4% (inactive); in test [16] (10 µM unless noted), -29.8% (active); in test [17] (10 µM unless noted) it was 34.6% (inactive); in test [18] (10 µM unless noted), -40.7% (active). The growth in test [19] (10 µM unless noted) was 66.2% (inactive).

`CC(=O)c1nn(-c2ccccc2)/c(=N/N=Cc2cn(-c3ccccc3)nc2-c2cc3ccccc3oc2=O)s1`: the growth in [1] (10 µM unless noted) is 109% (inactive); in test [2] (10 µM unless noted), 105% (inactive); in [3], 93.2% (inactive); in test [4] (10 µM unless noted) it was 101% (inactive); in test [5] (10 µM unless noted), 117% (inactive); in test [6] (10 µM unless noted) it was 94.7% (inactive). Moreover, the growth is 95.6% (inactive) in test [7] (10 µM unless noted); 102% (inactive) in test [8] (10 µM unless noted); 105% (inactive) in [9] (10 µM unless noted); 117% (inactive) in test [10] (10 µM unless noted); 107% (inactive) in test [11] (10 µM unless noted); 98.5% (inactive) in test [12] (10 µM unless noted). The growth in [13] (10 µM unless noted) is 104% (inactive); in [14] (10 µM unless noted) it was 82.6% (inactive); in test [15] (10 µM unless noted) it was 111% (inactive); in [16] (10 µM unless noted) it was 104% (inactive); in test [17] (10 µM unless noted), 103% (inactive); in test [18] (10 µM unless noted) it was 99.6% (inactive). In addition, the growth in test [19] (10 µM unless noted) is 108% (inactive).

For `C#CCOCC1CN(C)C(=O)O1` (centres undefined), the growth in test [1] (10 µM unless noted) is 111% (inactive); in [2] (10 µM unless noted), 103% (inactive); in [3], 114% (inactive); in test [4] (10 µM unless noted), 131% (inactive); in test [5] (10 µM unless noted) it was 103% (inactive); in test [6] (10 µM unless noted), 97.8% (inactive). For the same compound, the growth in test [7] (10 µM unless noted) is 99.7% (inactive); in [8] (10 µM unless noted), 93.7% (inactive); in test [9] (10 µM unless noted), 110% (inactive); in [10] (10 µM unless noted), 123% (inactive); in test [11] (10 µM unless noted), 107% (inactive); in test [12] (10 µM unless noted) it was 101% (inactive). Besides, the growth is 110% (inactive) in test [13] (10 µM unless noted); 110% (inactive) in test [14] (10 µM unless noted); 131% (inactive) in test [15] (10 µM unless noted); 113% (inactive) in test [16] (10 µM unless noted); 105% (inactive) in test [17] (10 µM unless noted); 102% (inactive) in [18] (10 µM unless noted). The growth in [19] (10 µM unless noted) is 104% (inactive).

In the case of `COc1ccc(C(=O)c2ccc(OC)c(OC)c2OC)cc1`, the growth in test [1] (10 µM unless noted) was 41.1% (inactive) and 40.7% (inactive); in [2] (10 µM unless noted), 62.8% (inactive) and 53.2% (inactive); in test [3], 59% (inactive); in [4] (10 µM unless noted), 41.7% (inactive) and 25.5% (inactive); in [5] (10 µM unless noted), 20.1% (inactive) and 5.6% (active); in test [6] (10 µM unless noted), 59.6% (inactive) and 41.5% (inactive). For the same compound, the growth in test [7] (10 µM unless noted) was 11.2% (inactive) and 12.1% (inactive); in [8] (10 µM unless noted) it was 47% (inactive) and 41.3% (inactive); in test [9] (10 µM unless noted), 74% (inactive) and 46.1% (inactive); in [10] (10 µM unless noted) it was 3.87% (active) and -14.7% (active); in test [11] (10 µM unless noted) it was 25.9% (inactive) and 6.1% (active); in [12] (10 µM unless noted), 29.3% (inactive) and 14.6% (inactive). Besides, the growth in test [13] (10 µM unless noted) is 51.5% (inactive) and 23.2% (inactive); in test [14] (10 µM unless noted), 59.2% (inactive) and 48.2% (inactive); in [15] (10 µM unless noted), 9.82% (active) and 15.4% (inactive); in test [16] (10 µM unless noted) it was 49.3% (inactive) and 42.7% (inactive); in [17] (10 µM unless noted), 13.2% (inactive) and -15.2% (active); in [18] (10 µM unless noted), 9.19% (active) and -30.5% (active). Further, the growth in test [19] (10 µM unless noted) was 48.6% (inactive) and 61% (inactive).

Regarding `O=c1ccc2nc(-c3ccccn3)nn(-c3ccccc3)c-2c1`, the growth was 89.5% (inactive) in test [1] (10 µM unless noted); 90.1% (inactive) in [2] (10 µM unless noted); 102% (inactive) in [3]; 93.4% (inactive) in test [4] (10 µM unless noted); 109% (inactive) in [5] (10 µM unless noted); 36.8% (inactive) in [6] (10 µM unless noted). For the same compound, the growth in test [7] (10 µM unless noted) is -45% (active); in test [8] (10 µM unless noted), 101% (inactive); in [9] (10 µM unless noted), 53.6% (inactive); in test [10] (10 µM unless noted) it was -59.4% (active); in [11] (10 µM unless noted), 91% (inactive); in test [12] (10 µM unless noted), -8.79% (active). The growth is -20.6% (active) in test [13] (10 µM unless noted); 68.4% (inactive) in test [14] (10 µM unless noted); 65% (inactive) in test [15] (10 µM unless noted); 98% (inactive) in test [16] (10 µM unless noted); 96.3% (inactive) in test [17] (10 µM unless noted); 103% (inactive) in test [18] (10 µM unless noted). Also, the growth in [19] (10 µM unless noted) was 60.3% (inactive).

On to `CC(=O)/C=C/c1ccc(OCc2ccc(C(C)(C)C)cc2)cc1`, for which the growth in test [1] (10 µM) is 52.5% (inactive); in test [1] (100 µM) it was 31.7% (inactive); in [2] (10 µM), 77.5% (inactive); in test [2] (100 µM) it was 38.3% (inactive); in test [3], 19.4% [100 µM] (inactive); in test [4] (10 µM), 88% (inactive). For the same compound, the growth was 26.8% (inactive) in test [4] (100 µM); 84.4% (inactive) in test [5] (10 µM); 24.6% (inactive) in [5] (100 µM); 89.5% (inactive) in [6] (10 µM); -14.7% (active) in test [6] (100 µM); 76.1% (inactive) in test [7] (10 µM). The growth in [7] (100 µM) is -8.78% (active); in [8] (10 µM) it was 80.3% (inactive); in test [8] (100 µM) it was 41.8% (inactive); in test [9] (10 µM) it was 91.9% (inactive); in test [9] (100 µM) it was 20.7% (inactive); in [10] (10 µM), 78.6% (inactive). Further, the growth in test [10] (100 µM) was -65.6% (active); in test [11] (10 µM), 89% (inactive); in [11] (100 µM), 61% (inactive); in test [12] (10 µM), 39.1% (inactive); in [12] (100 µM), 13.4% (inactive); in [13] (10 µM), 86.4% (inactive). Further, the growth is 29% (inactive) in [13] (100 µM); 84.2% (inactive) in test [14] (10 µM); -39.2% (active) in test [14] (100 µM); 94.6% (inactive) in test [15] (10 µM); 1.8% (active) in test [15] (100 µM); 94.2% (inactive) in test [16] (10 µM). Also, the growth is 42.3% (inactive) in test [16] (100 µM); 69.6% (inactive) in [17] (10 µM); 27.2% (inactive) in [17] (100 µM); 78.4% (inactive) in [18] (10 µM); 34.1% (inactive) in test [18] (100 µM); 70.6% (inactive) in test [19] (10 µM). Moreover, the growth was 2.75% (active) in test [19] (100 µM), 67% (inactive) in test [20] (10 µM) and 10.5% (inactive) in test [20] (100 µM).
